The full list was thinned out, with hits kept by preference.
Cycloheximide cs: counter-screen for Shiga toxin inhibitors: cycloheximide protein synthesis inhibition; cell reporter, cycloheximide protein synthesis inhibition counterscreen; actives 12% (n = 300,000); max response, %; in the data active = max response mostly above about 13%, no sharp cut-off; inactive = mostly below about 14%; also: read at 38.3 µM for the half of the compounds with a filed dose; 0% is about no effect
NS1 function inh: inhibitors of influenza NS1 protein function | AID 2326 | Potency, µM (doses to about 46.1 µM), for the others: at the highest dose activity, positive = more growth | actives 0.4% (n = 270,000); calls by dose curve; also: potency is read from the fitted curve at half-maximal effect; actives are rising curves; nearly all actives have a fitted effect of over 50% in size
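A cell-based growth assay was used: compounds that relieve NS1-induced slow growth of budding yeast raise OD600. Assay medium was yeast nitrogen base with ammonium sulphate and -URA supplement, pH 6.0, with 2% galactose.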
Shiga inhibitor: inhibitors of Shiga toxin in Vero cells; Vero cells, Shiga toxin protein synthesis inhibition reporter; inhibition, % at 38.7 µM; AID 2315; actives 9.2% (n = 290,000); in the data active = inhibition mostly above about 28%, no sharp cut-off; inactive = mostly below about 43%; also: 0% is about no effect
AmpC inh detg: AmpC beta-lactamase inhibition with detergent present; P00811; AmpC hydrolysis of nitrocefin, absorbance 480 nm, 0.01% Triton; actives 0.041% (n = 370,000); AID 485294; Potency, µM (series often up to 114 µM), without a hit: top-dose activity change, negative = inhibition, hits mostly inhibitors;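 also: potency is read from the fitted curve at half-maximal effect; 0% = no-compound wells and -100% = no-enzyme wells; nearly all actives have a fitted effect of over 25% in size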
Target sequence (P00811 whole entry, looked up): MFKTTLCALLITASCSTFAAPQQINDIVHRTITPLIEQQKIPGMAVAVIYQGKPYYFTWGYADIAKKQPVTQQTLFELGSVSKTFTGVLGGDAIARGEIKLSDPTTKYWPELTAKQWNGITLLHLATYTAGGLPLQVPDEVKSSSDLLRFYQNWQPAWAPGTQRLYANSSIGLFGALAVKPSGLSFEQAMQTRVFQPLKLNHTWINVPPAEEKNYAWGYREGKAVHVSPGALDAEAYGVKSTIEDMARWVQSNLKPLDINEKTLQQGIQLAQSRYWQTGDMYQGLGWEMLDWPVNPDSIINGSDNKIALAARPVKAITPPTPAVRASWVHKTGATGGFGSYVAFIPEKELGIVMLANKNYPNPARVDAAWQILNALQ
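AmpC (5.3 nM in the dispensed reagent) in 20 mM phosphate pH 7.0 with 0.01% (detergent screen) or 0.0001% Triton X-100 was preincubated with compounds for 15 min at room temperature. Nitrocefin was then added from an 800 uM solution, and hydrolysis was followed at 480 nm.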
AmpC inh no detg: inhibitors of E. coli AmpC beta-lactamase without detergent. actives 0.52% (n = 330,000). Potency, µM (doses to about 57.1 µM), without a hit: at the highest dose activity change, negative = inhibition, usual class: inhibitors. AmpC nitrocefin hydrolysis, absorbance 480 nm, 0.0001% Triton;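 also: potency is read from the fitted curve at half-maximal effect; plate controls were no compound for no effect and no enzyme for full effect; nearly all actives have a fitted effect of over 20% in size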
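20 mM phosphate pH 7.0 + 0.01% (detergent screen) or 0.0001% Triton X-100; 5.3 nM AmpC reagent; cpd preinc 15 min RT; nitrocefin (800 uM stock) to start; A480 q20 s × 4 min; Activity was normalised to no-enzyme and no-compound control wells.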
* = called active by the depositor; ? = inconclusive; nt = no result given. Unless noted, calls follow the shape of the dose curve; as a rule, active = well fitted curve in the direction sought with a large enough effect; inconclusive = small, poorly fitted or top-dose-only effect, or another doubt; inactive = no such curve, though single readings can be large; an effect the other way counts as inactive or inconclusive.

SMILES	Cycloheximide cs	NS1 function inh	Shiga inhibitor	AmpC inh detg	AmpC inh no detg
COc1ccc(NC(=O)CSC2=Nc3ccccc3N=C(c3ccc(F)cc3)C2)cc1OC	nt	nt	nt	-1%	nt
CC1(C)CC(=O)c2cnc(NC(=O)CSc3nc4ccccc4o3)nc2C1	16*	-2%	55	-6%	-31%
O=C(Cc1ccccc1F)OCC(=O)N1CCc2ccccc21	64*	-6%	97*	4%	-26%
Cc1cc(=O)n(CCc2ccccc2)c(O)c1C#N	-1	-8%	10	-3%	2.5µM*
COc1ccc(/C=N/Nc2cc(C)nc(N3CCOCC3)n2)cc1OC	10	1%	40	2%	34%
COc1cccc([C@@H]2Oc3ccc(OC)cc3C(=O)[C@H]2O)c1	40*	0%	42*	?	-3%
COC(=O)c1c(NC(=O)C2CC2)sc(C(=O)Nc2ccccc2)c1C	25*	nt	52*	-17%	25%
CCn1c(SCC(=O)c2ccc(Cl)cc2)nnc1-c1ccoc1C	33*	-31%	17*	-14%	-8%
FC(F)Oc1ccc(/C=N/N2CCCCC2)c(OC(F)F)c1	32*	nt	79*	-4%	-28%
CCOC(=O)N1CCN(C(=O)COC(=O)c2oc3ccc(OC)cc3c2C)CC1	16*	1%	32*	5%	71%
O=C(O)c1ccc(N/N=C/c2cc(Br)cs2)cc1	25*	-112%	29	0%	-21%
COc1cccc2sc(Nc3nc4ccc(NC(C)=O)cc4s3)nc12	22*	?	44*	3%	6%
COc1cccc(NC(=O)N2CCN(c3cccc(C)c3)C(C)C2)c1 (configuration not stated)	34*	-31%	50*	6%	-6%
C[C@@H]1C[C@@H]2[C@H]([C@H]3C=C(COC(=O)c4ccccc4)[C@@H](O)[C@]4(O)[C@@H](O)C(OC(=O)c5ccccc5)=C[C@@]14C3=O)C2(C)C	17	nt	24*	nt	nt
CC(=O)C1=C(c2ccc(Cl)c(Cl)c2)N(C(C)=O)n2cnnc2S1	nt	nt	nt	2%	nt
Cc1cc(C(=O)COC(=O)c2ccc(Br)o2)c(C)n1Cc1ccco1	52*	nt	97*	-1%	-40%
O=C(Nc1ccc(C2CC2(Cl)Cl)cc1)c1ccccc1Br (configuration not stated)	45*	-57%	57*	?	-35%
Cc1ccc(C)c(N2CCN(c3nc4ccccc4c4nc(CCn5nc(C)cc5C)nn34)CC2)c1	nt	nt	nt	26%	nt
COc1cccc(-c2nnc(-c3ccccc3NC(=O)c3cccc(C(F)(F)F)c3)o2)c1	nt	nt	nt	-4%	nt
CC(=O)Nc1ccc(N(C(=O)c2ccco2)C(C(=O)NC2CCCCC2)c2ccccc2)cc1 (configuration not stated)	12*	-9%	35*	0%	16%
Cc1ccc(C)c(OCC(=O)N2CCc3ccccc3C2)c1	13*	-24%	26	-7%	0%
COCCNC(=O)c1cc2ncc(Br)cn2n1	7	-4%	18	-12%	-13%
CSc1cccc(NC(=O)Nc2ccccc2C(N)=O)c1	47*	-4%	39*	-3%	-20%
Cc1ccc(-c2ccc(C(=O)NCc3ccc(Cl)cc3)o2)c2ccccc12	-2	-42%	-10	-13%	?
CC[C@H](C)[C@H](NC(=O)[C@H](CCC(=O)O)NC(=O)[C@@H](N)CO)C(=O)N[C@@H](CCC(N)=O)C(=O)N[C@@H](CC(C)C)C(=O)N[C@@H](CCSC)C(=O)N[C@@H](Cc1cnc[nH]1)C(=O)N[C@@H](CC(N)=O)C(=O)N[C@@H](CC(C)C)C(=O)NCC(=O)N[C@@H](CCCCN)C(=O)N[C@@H](Cc1cnc[nH]1)C(=O)N[C@@H](CC(C)C)C(=O)N[C@@H](C)C(=O)N[C@@H](CO)C(=O)N[C@H](C(=O)N[C@@H](CCC(=O)O)C(=O)N[C@@H](CCCNC(=N)N)C(=O)N[C@@H](CCSC)C(=O)N[C@@H](CCC(N)=O)C(=O)N[C@@H](Cc1c[nH]c2ccccc12)C(=O)N[C@@H](CC(C)C)C(=O)N[C@@H](CCCNC(=N)N)C(=O)N[C@@H](CCCCN)C(=O)N[C@@H](CCCCN)C(=O)N[C@@H](CC(C)C)C(=O)N[C@@H](CCC(N)=O)C(=O)N[C@@H](CC(=O)O)C(=O)N[C@H](C(=O)N[C@@H](Cc1cnc[nH]1)C(=O)N[C@@H](CC(N)=O)C(=O)N[C@@H](Cc1ccccc1)C(=O)O)C(C)C)C(C)C	-7	nt	-18	nt	nt
SMILES	Cycloheximide cs	NS1 function inh	Shiga inhibitor	AmpC inh detg	AmpC inh no detg
CC1CCc2c(sc3nc(SCC(=O)NCc4ccco4)nc(N)c23)C1 (configuration not stated)	17*	-54%	42	-10%	-7%
CCOc1ccc(OCc2ccc(C(=O)Nc3ccc(Cl)cn3)o2)cc1	15	nt	34*	-3%	?
Fc1ccccc1N1CCN(c2cnc3ccccc3n2)CC1	56*	-72%	82*	2%	nt
COc1ccc(N2C(=O)c3cccc4cccc(c34)C2=O)cc1	-3	14%	-6	5%	-1%
CC(=O)Nc1ccc(S(=O)(=O)N(Cc2ccccc2)Cc2ccccc2)cc1	nt	nt	nt	13%	nt
Cc1cccc(NC(=O)CSc2nnc(-c3ccncc3)n2C)c1	-1	-2%	14	-11%	-5%
CCCc1nnc(NC(=O)CCC(=O)NCc2ccc(OC)cc2)s1	1	3%	13	-5%	-20%
CCCC(=O)N/N=C1\CS(=O)(=O)N(C)c2ccsc21	4	nt	27	9%	205%
CCC(=O)N1c2ccc(S(=O)(=O)CCC(=O)N3CCN(c4ccccc4F)CC3)cc2CC1C (configuration not stated)	-1	3%	-3	-7%	92%
CC1(C)CC(=O)c2sc(NC(=O)CN3CCOCC3)nc2C1	-2	2%	-3	-15%	-7%
C/C(=N\NC(=O)c1cccc(F)c1)c1ccc(NC(=O)Cc2ccccc2)cc1	42*	4%	48*	-4%	-35%
COc1ccc(CCN2Cc3c(N)cccc3C2=O)cc1OC	-2	2%	12	-16%	-16%
c1ccc(SCCOCCN2CCc3ccccc3C2)cc1	-4	-19%	1	-15%	20%
Oc1ccccc1OCc1nc2ccccc2s1	35*	-6%	143*	-6%	-28%
Cc1ccc(CCC(=O)Nc2ccc(C#N)cc2)o1	-8	-4%	0	1%	-19%
Cc1cc(C)n(C(C[N+](=O)[O-])c2ccc(Cl)cc2)n1 (configuration not stated)	4	8%	28	2%	18µM*
O=C(Nc1ccn(Cc2ccccc2F)n1)c1ccc(COc2cccc(Br)c2)cc1	54*	-5%	71*	-7%	-35%
COc1ccc(NC(=O)c2ccccc2NC(=O)c2ccccc2C(=O)O)c(OC)c1	11*	-14%	53*	0%	-20%
Clc1ccc(-c2cn3c(n2)SCC3)cc1	38*	nt	162*	-5%	-25%
Cc1ccc(C)n1-c1ccc(-c2ccnc(N)n2)cc1	24*	nt	28	?	16%
CNC(=O)c1c(NC(=O)c2ccc3ncsc3c2)sc(C)c1C	nt	nt	nt	3%	-11%
CCC(C)c1ccc(NC(=O)c2cccs2)cc1 (configuration not stated)	30*	-97%	59*	?	-31%
O=C(Nc1ccccc1)N1CCC2(CC1)OCCO2	4	3%	8	1%	-20%
COc1ccccc1OCCn1c(=S)[nH]c2ccccc21	-3	5%	-9	?	-46%
O=[N+]([O-])c1ccc(N=Nc2c(O)[nH]c3ccc(F)cc23)cc1	44*	0%	56*	-4%	-26%
CC(=O)Nc1ccc(S(=O)(=O)Nc2cc(C)cn(Cc3ccccc3)c2=O)cc1	16	1%	-9	-5%	-12%
COC(=O)C1(C(=O)OC)NOC2C(=O)N(c3ccc(Cl)cc3Cl)C(=O)C21 (configuration not stated)	6	23%	16	5%	4.5µM*
COc1ccc(Cl)cc1C(=O)NNC(=O)c1nn(C)c(=O)c2ccccc12	nt	nt	nt	nt	23%
COc1ccc(CC(=O)Nc2nnc3n2CCS3)cc1	nt	nt	nt	2%	nt
O=C(Nc1cccc(Cn2cccn2)c1)c1cc2c(s1)CCCC2	77*	-88%	143*	-3%	-10%

Bioassay records (PubChem)
